“And” between values parts separate entries of the source, which are not always exact repeats. Identical values can stand only once.

Holding throughout (assay type): functional
Test [1] deals with Solute carrier family 2, facilitated glucose transporter member 1 (Homo sapiens) (UniProt P11166). The experiment in a line: ST_JUDE_LEISH: Cytotoxicity at 2uM final concentration against transgenic Leishmania Mexicana promastigotes LmGLUT1 that are glucose transport deficient and complemented with the human glucose transporter GLUT1. Activity is measured by DNA content using SYBR green in vitro.

Test [2] addresses Hexose transporter 1 (Plasmodium falciparum) (UniProt O97467). The experiment in a line: ST_JUDE_LEISH: Cytotoxicity at 2uM final concentration against transgenic Leishmania Mexicana promastigotes LmPfHT that are glucose transport deficient and complemented with the Plasmodium falciparum hexose transporter. Activity is measured by DNA content using SYBR green in vitro.
The target of test [3] is Glucose transporter (Leishmania mexicana) (UniProt O61059). Nature of the test: ST_JUDE_LEISH: Cytotoxicity at 2uM final concentration against transgenic Leishmania Mexicana promastigotes LmGT2 that are glucose transport deficient and complemented with the L. Mexicana glucose transporter 2. Activity is measured by DNA content using SYBR green in vitro.

Chain of Solute carrier family 2, facilitated glucose transporter member 1 (Homo sapiens) (P11166 whole entry): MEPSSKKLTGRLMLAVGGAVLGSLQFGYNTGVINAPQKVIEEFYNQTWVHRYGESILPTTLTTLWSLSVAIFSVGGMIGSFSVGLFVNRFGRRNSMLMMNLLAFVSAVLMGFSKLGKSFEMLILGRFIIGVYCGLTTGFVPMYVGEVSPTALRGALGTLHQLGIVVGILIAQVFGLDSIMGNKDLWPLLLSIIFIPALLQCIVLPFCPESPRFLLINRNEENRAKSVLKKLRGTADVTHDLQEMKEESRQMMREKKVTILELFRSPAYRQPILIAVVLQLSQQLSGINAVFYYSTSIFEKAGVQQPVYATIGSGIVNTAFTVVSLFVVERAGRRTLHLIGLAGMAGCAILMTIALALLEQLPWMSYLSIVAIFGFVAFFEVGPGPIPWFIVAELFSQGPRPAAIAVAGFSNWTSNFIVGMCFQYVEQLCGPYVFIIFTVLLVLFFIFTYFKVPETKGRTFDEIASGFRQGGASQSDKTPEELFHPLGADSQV

As usually defined, the inhibition is the relative decrease from the control value, in per cent. As for `Cc1cccc2nc(-c3ccc(-c4ccc(NC(=O)C(=O)c5cccn5C)cc4)cc3)[nH]c12`, the results for the inhibition in test [1], in test [2] and in test [3] were 5.06%, 1.84% and 0.5%, respectively.
As for `CCc1c(C)nc(-n2nc(C)cc2NC(=O)C(CC)c2ccccc2)[nH]c1=O` (stereo not given), the values for the inhibition in test [1], in test [2] and in test [3] were 18.6%, 7.02% and -2.05%, respectively.
On to `Cc1cccc2nc(-c3cccc(-c4ccc(NC(=O)Nc5ccc(Cl)c(Cl)c5)cc4)c3)[nH]c12`, for which the inhibition in test [1] was 0.3%; in test [2], -1.23%; in test [3], 1.91%.
The corresponding values for `COc1ccc(C(=O)CCC(=O)N(Cc2ccc(-c3ccc(CNCCc4ccc(S(C)(=O)=O)cc4)cn3)cc2)C(C)CN(C)C)cc1F` (stereo not given) are 3.43%, 3.18% and 2.85%.
The corresponding values for `CN(C)CCN(C)Cc1ccc(-c2ccc3c(Nc4ccc(F)cc4Cl)ccnc3c2)o1` are 1.3%, 0.81% and -0.21%.
Consider `CCN(CC)CCN(Cc1ccc(-c2ccc(C(F)(F)F)cc2)cc1)C(=O)Cn1c(CCc2cc(F)ccc2F)nc(=O)c2ccccc21`, for which the inhibition in test [1] was 1.25%; in test [2], -1.65%; in test [3] it was 1.58%.
The corresponding values for `Oc1ccccc1CCNC1CCc2ccccc2C1` (stereo not given) are 4.4%, 5.27% and 6.05%.
Consider `Cc1cc(NCCc2ccccc2)nc(NC(=N)Nc2ccccc2Cl)n1`, for which the inhibition in test [1] was 9.69%; in test [2] it was 7.74%; in test [3], 7.34%.
Consider `Cc1cc(O)c(-c2cc(C(=O)Nc3cccnc3)[nH]n2)cc1C`, for which the inhibition in test [1] came to 7.05%; in test [2], 4.46%; in test [3] it was 4.37%.
The corresponding values for `CCCCN(C(=O)c1ccccc1C)c1nnc(-c2ccccc2C)s1` are 2.08%, 1.53% and -0.2%.
The corresponding values for `COc1ccc(Nc2ncc3c(-c4cccc(NC(=O)Cc5ccncc5)c4)c[nH]c3n2)cc1OC` are -0.87%, -1.41% and -1%.
Regarding `O=C(Nc1ccc(Br)c(C(F)(F)F)c1)c1cccc([N+](=O)[O-])c1`, the results for the inhibition in test [1], in test [2] and in test [3] were 3.35%, 2.2% and -0.11%, respectively.
As to `O=[N+]([O-])c1ccc(-n2nc(Cc3ccccc3)n(Cc3cccc(F)c3)c2=S)c(C(F)(F)F)c1`, the inhibition is 2.84% in test [1], 3.14% in test [2] and -0.25% in test [3].
In the case of `CS(=O)(=O)c1ccc(-c2cncc(Cl)n2)cc1`, the inhibition in test [1] was 3.73%; in test [2], 3.42%; in test [3], 10.2%.
Turning to `Cc1cnc(-c2ccc(NC(=O)c3coc4ccc(N5CC(C)N(C)C(C)C5)cc34)cc2)o1` (stereo not given), the inhibition in test [1] is -0.6%; in test [2] it was 1.55%; in test [3] it was 0.74%.
Consider `CC(C)(C)CCN1CCC(CNC(=O)c2cc(-c3cccc(Cl)c3)cs2)C1` (stereo not given), for which the inhibition in test [1] was 0.6%; in test [2], -0.8%; in test [3], -1.21%.
For `CCN1CCN(c2cc(C)c3cc(NC(=O)c4cccc(Cl)c4)ccc3n2)CC1`, the inhibition amounted to 7.2% in test [1], 9.24% in test [2] and 8.84% in test [3].
The corresponding values for `O=C(NC1CC1)c1cnc(N2CCC(Oc3ccc(Cl)cc3)CC2)c(Cl)c1` are 5.36%, 2.7% and 0.49%.
Take `N=C(N)NN=C1C=Cc2cccc3cccc1c23`: the inhibition in test [1] is -1.8%; in test [2], 2.26%; in test [3] it was -2.92%.
With `Cc1noc(-c2cccs2)c1C(=O)NCCc1cccc(Cl)c1`, the inhibition in test [1] came to 5.34%; in test [2], 5.32%; in test [3] it was 2.4%.
The corresponding values for `CC(C)c1ccc(NC(=O)NC2CCN(CCCCCNC(=O)/C=C/c3ccc(Cl)c(Cl)c3)CC2)cc1` are -0.71%, -0.91% and -0.17%.
The corresponding values for `COc1cccc2c(Oc3ccccc3C)ccnc12` are -0.44%, -1.86% and 0.33%.
The corresponding values for `Nc1ncc(-c2cn[nH]c2)cc1-c1nc2ccc(Cl)cc2[nH]1` are 2.56%, 3.75% and 3.89%.
Take `COc1nc(Nc2cccc(C)c2)nc(OC)n1`: the inhibition was -0.24% in test [1], 0.66% in test [2] and 0.95% in test [3].
Turning to `COc1cccc(C(=O)NCCc2cccc(Cl)c2)c1OCc1ccccc1`, the inhibition in test [1] was 0.04%; in test [2], -0.53%; in test [3] it was -0.7%.
The corresponding values for `N#Cc1ccc(C(=O)NC2CCN(CCCCCNC(=O)/C=C/c3ccc(Cl)c(Cl)c3)CC2)cc1` are 0.08%, 1.46% and -1.31%.
For `N#CC1(c2ccccc2)CCN(c2nc(NCCCN3CCCC3=O)nc(N3CCCC4CCCCC43)n2)CC1` (stereo not given), the inhibition in test [1] was 2.11%; in test [2] it was 2.3%; in test [3], -0.55%.
The corresponding values for `Cc1nc2nc(N)nc(N)c2c(C)c1Cc1ccccc1I` are 9.13%, 8.12% and 6.31%.
The corresponding values for `CN1CCC(NCc2cccc(-c3ccc(S(=O)(=O)NCCN4CCCC4)s3)c2)CC1` are 4.8%, 5.43% and 0.76%.
The corresponding values for `COc1cc(CNCCCCCCNCc2cc(OC)c(OC)c3ccccc23)c2ccccc2c1OC` are 4.44%, 4.27% and 3.2%.
In the case of `CN(C)c1ccc(-c2csc(C(=O)NCC3CCN(Cc4cccc(C(F)(F)F)c4)C3)c2)cc1` (stereo not given), the inhibition in test [1] is 7.22%; in test [2], 6.1%; in test [3], 9.26%.
Consider `COc1ccc(CNCCCCCNCc2ccc(Cl)c(Cl)c2)cc1Cl`, for which the inhibition was found to be 3.98% in test [1], 3.58% in test [2] and 1.38% in test [3].
As to `CCCCn1c(SC(C)C)nc2c(c1=O)C1(CCCCC1)Cc1ccccc1-2`, the values for the inhibition in test [1], in test [2] and in test [3] were 4.14%, 4.8% and 3.66%, respectively.
In the case of `O=C(/C=C/c1ccc(Cl)c(Cl)c1)NCCCCCN1CCCN(C(=O)Nc2ccc(Br)cc2)CC1`, the inhibition in test [1] came out at 10.6%; in test [2], 10.3%; in test [3], 10.2%.
The corresponding values for `Cc1ccc2[nH]c(C)cc(=NN=Cc3ccccc3Cl)c2c1` are 2.11%, 3.39% and 0.08%.
The corresponding values for `Cc1cccc(Cl)c1S(=O)(=O)Nc1cccc(CCN2CCC(N3CCCCC3)CC2)c1` are -0.03%, -0.24% and -2.34%.
Take `Cc1[nH]c2ccc(-c3ccccc3)cc2c(=O)c1Br`: the inhibition was 1.91% in test [1], 4.13% in test [2] and -0.5% in test [3].
On to `Cc1cccc(N2CCN(C3CCC(NC(=O)c4cc5ccccc5[nH]4)CC3)CC2)c1C` (stereo not given), for which the inhibition in test [1] was 2.31%; in test [2], 1.82%; in test [3], 1.43%.
The corresponding values for `CCCCCCNC(=O)C1Cc2c([nH]c3cc(Cl)ccc23)C2(CCN(Cc3ccccc3)CC2)N1` (stereo not given) are 7.27%, 5.97% and 5.18%.
The corresponding values for `O=S(=O)(c1ccc2ccccc2c1)N1CCCN(Cc2ccc(OCCCN3CCCCC3)cc2)CC1` are 63%, 71.4% and 45.5%.
The corresponding values for `O=C(Nc1cccc(CN2CCCN(Cc3ncc[nH]3)CC2)c1)c1ccc(-c2ccccc2)cc1` are 0.65%, 1.21% and 2.54%.
For `O=C(Nc1cccc(-c2nn3ccccc3c2-c2ccnc(Nc3cccc(N4CCCC4=O)c3)n2)c1)c1cc(F)ccc1F`, the inhibition came to 2.51% in test [1], 3.22% in test [2] and 1.96% in test [3].
For `O=C(NCCc1ccc(Cl)c(Cl)c1)c1ccc(CNC(=O)c2ccc(O)c(-c3ccc(Cl)c(Cl)c3)c2)cc1`, the inhibition in test [1] was 0.99%; in test [2], 1.15%; in test [3], 1.06%.
The corresponding values for `O=C(N[C@@H](Cc1ccccc1)C(=O)NC1CCCCCC1)c1ccc(O)c(-c2cccc(C(F)(F)F)c2)c1` are 5.83%, 4.69% and 0.57%.
Consider `O=C(Nc1ccc(Cl)cc1)c1ccc(S(=O)(=O)NCC2CCN(CC3CCCCC3)CC2)cc1`, for which the inhibition in test [1] was determined as 2.97%; in test [2], 1.04%; in test [3] it was 1.4%.
The corresponding values for `O=C(NC1CCN(Cc2ccccc2)CC1)c1ccc(-c2nc3cc(F)c(F)cc3[nH]2)s1` are 3.16%, 3.84% and 5.72%.
With `O=C(NCCN1Cc2ccccc2C1=O)c1ccc(Oc2ccc(C(=O)NCCN3Cc4ccccc4C3=O)cc2)cc1`, the figures for the inhibition in test [1], in test [2] and in test [3] were -0.35%, 0.02% and -0.4%, respectively.
The corresponding values for `O=[N+]([O-])c1ccc2nccnc2c1` are 6.19%, 5.71% and 6.9%.
Turning to `N#CN1CC[C@@H](OC(=O)N[C@@H]2C[C@H]2c2ccccc2)C1`, the values for the inhibition in test [1], in test [2] and in test [3] were 8.37%, 7.38% and 4.43%, respectively.
As to `Cc1cc(Nc2ccc(OCc3ccccc3Cl)cc2)c2cc(Cl)ccc2n1`, the inhibition in test [1] stood at 19.8%; in test [2], 16.4%; in test [3] it was 7.55%.
The corresponding values for `O=C(Nc1ccc(S(=O)(=O)N2CCCC2)cc1)c1cc(-c2cccnc2)nc2ccc(Cl)cc12` are 7.34%, 2.97% and 3.06%.
The corresponding values for `Oc1ccc(CCCNc2nc(NCc3cccc4ccccc34)nc(NC3CCNCC3)n2)cc1` are -0.36%, 3.07% and 2%.
The corresponding values for `CN1CCN(CCCN(Cc2csc(-c3ccc(CNCc4ccccc4)cc3)n2)C(=O)c2cc(F)cc(F)c2)CC1` are 4.63%, 2.02% and 1.42%.
In the case of `O=C(NCCCCN1CCCC2c3ccc(O)cc3CCC21)c1ccc(-c2ccccc2)cc1` (stereo not given), the inhibition in test [1] is 0.24% and 13.2%; in test [2], 1.39% and 1.92%; in test [3], 0.13% and -0.76%.
With `CN(C)c1cccc(-c2cnc3ccc(NCc4cccc(Cl)c4)nn23)c1`, the inhibition in test [1] was 1.27%; in test [2], 2.01%; in test [3], 1.77%.
